This note sets out measurements from PubChem BioAssay AID623911 (Vanderbilt High Throughput Screening Facility, 2012).

SMILES strings stand for the structures. Out of some 2,100 compounds screened, about 770 (37%) were called active.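 Rule for the calls: active = by-eye trace score of 1 for enhancers or -1 for inhibitors, so actives lie on both sides (some results past the limit were not filed as active); inactive = score 0, or 3 fluorescent, or 4 baseline rise.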 Some of the results follow.

The assay deals with G protein-activated inward rectifier potassium channel 2 (Homo sapiens) + G protein-activated inward rectifier potassium channel 1 (Homo sapiens) (UniProt P48051+P48549). Kind of assay: GIRK1/2 thallium flux modulators, retest, confirmation, cell-based, HEK293 rmGlu8/hGIRK1/2, FluoZin-2 (AID 623911). As to conditions: HEK293 rmGlu8/hGIRK1/2, thallium flux FluoZin-2; actives lie on both sides; glutamate co-added at its EC20 level.
G protein-activated inward rectifier potassium channel 2 (Homo sapiens) + G protein-activated inward rectifier potassium channel 1 (Homo sapiens), sequence (P48051 whole entry, looked up): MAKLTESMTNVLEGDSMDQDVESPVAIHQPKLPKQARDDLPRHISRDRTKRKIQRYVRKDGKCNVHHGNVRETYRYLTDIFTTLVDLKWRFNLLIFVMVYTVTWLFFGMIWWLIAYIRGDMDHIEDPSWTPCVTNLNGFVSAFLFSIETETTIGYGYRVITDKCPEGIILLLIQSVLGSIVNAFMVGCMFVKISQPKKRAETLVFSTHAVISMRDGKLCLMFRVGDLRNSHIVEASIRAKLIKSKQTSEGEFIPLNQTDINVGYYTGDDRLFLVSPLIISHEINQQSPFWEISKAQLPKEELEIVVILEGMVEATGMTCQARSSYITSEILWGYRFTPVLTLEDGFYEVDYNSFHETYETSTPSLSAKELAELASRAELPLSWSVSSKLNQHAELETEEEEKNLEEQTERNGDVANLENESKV
G protein-activated inward rectifier potassium channel 2 (Homo sapiens) + G protein-activated inward rectifier potassium channel 1 (Homo sapiens), sequence (P48549 whole entry, looked up): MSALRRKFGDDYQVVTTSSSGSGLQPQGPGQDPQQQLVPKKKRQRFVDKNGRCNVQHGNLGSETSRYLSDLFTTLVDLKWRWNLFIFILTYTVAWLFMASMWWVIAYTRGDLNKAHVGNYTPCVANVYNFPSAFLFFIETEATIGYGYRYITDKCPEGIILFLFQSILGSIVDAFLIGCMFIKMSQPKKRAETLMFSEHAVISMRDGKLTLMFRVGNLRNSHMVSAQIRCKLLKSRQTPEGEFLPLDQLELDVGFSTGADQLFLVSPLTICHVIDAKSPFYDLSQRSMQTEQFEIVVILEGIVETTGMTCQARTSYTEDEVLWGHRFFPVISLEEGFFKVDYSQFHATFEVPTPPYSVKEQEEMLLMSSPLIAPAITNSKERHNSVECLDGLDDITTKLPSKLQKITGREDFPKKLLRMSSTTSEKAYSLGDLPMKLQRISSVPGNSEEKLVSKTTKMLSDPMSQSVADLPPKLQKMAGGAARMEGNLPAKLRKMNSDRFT
With `O=C(NC(=S)N1CCN(c2ccc(Cl)cc2[N+](=O)[O-])CC1)c1cccs1`, the manual score is 1 (active). As for `CC1CCN(C(C(=O)Nc2ccc3c(c2)OCO3)c2ccccc2)CC1` (stereo not given), the manual score is -1 (active). As for `O=C(CNC1CCCCCC1)Nc1ccc(N2CCCC2)cc1`, the figure is 0 (inactive); as for `NC(=O)SCC(=O)Nc1cccc(Cl)c1`, 1 (active); as for `COc1cccc(N(CC(=O)Nc2cccc(C(C)=O)c2)S(C)(=O)=O)c1`, 0 (inactive). In the case of `C(/C=C/C=C/Nc1ccccc1)=Nc1ccccc1` it was 3 (inactive). As for `O=C(CCN1C(=O)COc2ccccc21)NCCCN1CCc2ccccc2C1`, the figure is 0 (inactive). Take `CCCCOC(=O)c1ccc(NC(=S)NC(=O)c2c(Br)c(C)nn2C)cc1`: the manual score was 0 (inactive).

For the compound `COc1cc(-c2nnc(CSc3nc4ccccc4s3)o2)cc(OC)c1OC`, the manual score is -0.5 (inactive). With `CN(C(=O)CSC1=Nc2ccccc2C2=NC(c3ccccc3)C(=O)N12)C1CCCCC1` (stereo not given), the manual score was -1 (active). With `Cc1nnc2n(C3CCCCC3)c(=O)c3c4c(sc3n12)COC(C)(C)C4`, the manual score was 0 (inactive). Take `Fc1cccc2sc(Nc3nnc(-c4ccccc4)o3)nc12`: the manual score was 1 (active). In the case of `CCOC(=O)Cn1c(=N)n(CCOc2cccc(C)c2)c2ccccc21` it was -1 (active).

Regarding `Cc1ccc(OCC(=O)NNC(=O)C(=O)NC(C)(C)C)cc1`, the manual score is 1 (active). As to `COc1ccc(NC(=O)COC(=O)CC23CC4CC(CC(C4)C2)C3)c([N+](=O)[O-])c1`, the manual score is 0 (inactive).

For the compound `O=C(CSc1nc2ccccc2c(=O)n1CC1CCCO1)N1CCN(c2ccccc2)CC1` (stereo not given), the manual score is 0 (inactive). As for `CCCN(CCC)CCNC(=O)C(NS(=O)(=O)c1ccc2c(c1)CCC(=O)N2)c1ccccc1` (stereo not given), the figure is 0 (inactive); as for `CCCOc1ccc(NCC(=O)Nc2ccc(C)cc2C)cc1`, 0 (inactive); as for `COc1ccc(-c2nnc(Nc3nc4c(OC)cccc4s3)o2)cc1`, 1 (active). In the case of `Cc1cccc(C)c1NC(=S)NC(=O)c1ccccc1F` it was 1 (active); in that of `N=c1oc2ccc3ccccc3c2cc1-c1nc(-c2ccccc2)cs1`, 3 (inactive); in that of `CCOc1ccc(-c2cc(C)n3nc(C(N)=O)cc3n2)cc1`, 0 (inactive). In the case of `O=c1c(O)c(-c2cccs2)oc2ccccc12` it was 3 (inactive).

Regarding `CCNC(=S)NNC(=O)c1cccn(Cc2ccc(Cl)cc2)c1=O`, the manual score is 0 (inactive). In the case of `CCn1c(SCC(=O)Nc2oc(-c3ccccc3)c(-c3ccccc3)c2C#N)nnc1-c1ccco1` it was 0 (inactive); in that of `C/C(CC(O)c1ccc2ccccc2n1)=N/O` (stereo not given), 0 (inactive); in that of `CCOC(=O)c1cc2n(c1N)-c1ccccc1C2=O`, 3 (inactive). As for `COc1cccc(-c2cc(C(=O)NC3CCCC3)no2)c1`, the manual score was 0 (inactive). Regarding `Cc1cc2[nH]c(=O)c3ccccc3n2n1`, the manual score was 0 (inactive). As for `CCCCN(CCCC)C(=S)NC(=O)c1ccccc1Cl`, the figure is 1 (active). In the case of `O=c1c(O)c(-c2cccs2)oc2ccc(Cl)cc12` it was 3 (inactive); in that of `O=C(NC(=S)N1CCN(c2c(Cl)cccc2[N+](=O)[O-])CC1)c1cccs1`, 1 (active); in that of `CNC(=S)N/N=C/c1ccc(C(C)C)cc1`, 0 (inactive). On to `O=C(Nc1cccc(Cl)c1)Nc1nccs1`, for which the manual score is 1 (active). As for `O=C(c1ccc(COc2c(F)c(F)c(F)c(F)c2F)o1)N1CCN(Cc2ccc3c(c2)OCO3)CC1`, the figure is 0 (inactive); as for `O=C1NC(=S)S/C1=C\c1ccc(SCc2ccccc2)o1`, 0.5 (inactive).

As to `CSC(=O)NC12CC3CC(CC(C)(C3)C1)C2`, the manual score is 0 (inactive). In the case of `CCOC(=O)C1=NN(C(=O)c2ccc(C)cc2)C(O)(c2ccc(Cl)cc2)C1` (stereo not given) it was 1 (active). In the case of `Cc1cc(-c2n[nH]c(=S)n2/N=C/c2ccc(Br)s2)n[nH]1` it was 0 (inactive); in that of `CC1=C(C(=O)OCC2CCCO2)C(c2ccc(C)o2)C2=C(CC(c3ccc(F)cc3)CC2=O)N1` (stereo not given), -1 (active). As for `CC(=O)Nc1cccc2c1C(=O)N(c1cccc(C)c1)C2=O`, the figure is 0 (inactive); as for `COc1ccccc1-c1ccc(NC2CCCC2)nn1`, 0 (inactive). Turning to `Cc1ccc(-c2n[nH]c(=S)n2/N=C/c2ccc(C)s2)cc1`, the manual score was 0 (inactive). As for `COc1ccccc1N1CCN(Cc2cc(Br)c(O)c3ncccc23)CC1`, the figure is 0.5 (inactive); as for `Cc1cc2c(cc1C)C(=O)NC(C)(C)C2`, 0 (inactive); as for `Cc1ccc(C(=O)NC(=S)Nc2ccccc2C(F)(F)F)cc1`, 1 (active). On to `Cc1ccccc1NC1=C(Cl)C(=O)OC1OC(=O)c1ccco1` (stereo not given), for which the manual score is 0 (inactive). As for `CCCCCC(=O)NC(=S)NNC(=O)c1ccc([N+](=O)[O-])cc1`, the manual score is 1 (active).

`CC(C)(C)c1ccc(C(=O)NC(=S)Nc2nc3c(s2)CCCC3)cc1`: the manual score was 0 (inactive). In the case of `CCOCc1c(C(=O)OCC(=O)Nc2ccc(C)c(S(=O)(=O)N(C)C)c2)oc2ccccc12` it was 1 (active); in that of `COC(=O)Nc1nnc(Cc2ccc(Cl)cc2)s1`, 0 (inactive); in that of `Cc1ccc(CSc2ncnc3c2cnn3-c2ccc(C)cc2)cc1`, 1 (active). As for `Cc1sc2c(c1C)CN(C1CC(C)(C)NC(C)(C)C1)CN2C(=O)c1ccco1`, the figure is -1 (active); as for `CCCC(=O)NC(c1cccs1)c1cc([N+](=O)[O-])c2cccnc2c1O` (stereo not given), 0 (inactive); as for `CC(C)NC(=S)N/N=C/c1cc(Br)ccc1O`, 0 (inactive). As for `Fc1ccc(NC(=S)N/N=C/c2ccc(F)c(F)c2)c(F)c1`, the manual score is 1 (active). In the case of `COCCn1c(=S)[nH]c2cc(C(=O)N3CCN(c4ccc(F)cc4)CC3)ccc2c1=O` it was 0 (inactive). In the case of `Cc1ccc(-n2nnnc2-c2nc3ccccc3s2)cc1` it was 0 (inactive).

Take `CCn1c(SCc2nc(-c3ccccc3)no2)nc2ccccc21`: the manual score is 0 (inactive). In the case of `CCCCn1c(N)c(C(=S)NC(=O)CC(C)C)c(=O)n(C)c1=O`, the manual score is 1 (active). As for `O=C(C1CCC(Cn2c(=S)[nH]c3ccccc3c2=O)CC1)N1CCN(c2ccccc2)CC1` (stereo not given), the figure is 0 (inactive); as for `Cc1cc(NC(=O)CSc2nc3ccsc3c(=O)n2NC(=O)c2ccccc2)no1`, 0 (inactive). For the compound `CC(C)(C)CC(C)(C)NCC(O)COc1c(F)cc(Br)cc1F` (stereo not given), the manual score was -1 (active).

Take `Nn1c(SC/C=C/c2ccccc2)nnc1-c1ccccn1`: the manual score was 0 (inactive). As for `CC(C)c1ccc(-c2noc(C3CCCN(S(C)(=O)=O)C3)n2)cc1` (stereo not given), the manual score is 0 (inactive). Consider `CCOc1ccccc1N1CCN(S(=O)(=O)c2cccs2)CC1`, for which the manual score was 0 (inactive). Turning to `COc1ccc(OC)c(NC(=O)C2CC(=O)N(c3ccc(Br)cc3)C2)c1` (stereo not given), the manual score was 0 (inactive). In the case of `Cc1ccc(/C=N/NC(=S)N2CCOCC2)cc1` it was 1 (active); in that of `CCC1CCCCN1C(=O)c1cc2cc(Br)ccc2oc1=O` (stereo not given), 0 (inactive); in that of `O=c1c2ccccc2[nH]c(=S)n1C1CCCCC1`, 0 (inactive). For the compound `O=C(CCSCc1cccc(Cl)c1)NCCc1ccc(Cl)cc1`, the manual score is 1 (active). As for `Cc1ccc(NC(=O)c2ccc(COc3ccc4c(c3)CCC4)cc2)c(C)c1`, the figure is 0 (inactive).

As to `N=c1c2c(ncn1CCN1CCOCC1)Oc1ccc3ccccc3c1C2c1ccccc1` (stereo not given), the manual score was -1 (active).

`O=c1c2ccc(Cl)cc2[nH]c(=S)n1CCC1=CCCCC1`: the manual score was 0 (inactive). Regarding `O=S(=O)(c1ccc(Cl)c(F)c1)N1CCC(c2nc(-c3ccncc3)no2)CC1`, the manual score is 1 (active). Regarding `CCOC(=O)c1ccccc1NC(=O)CSc1nnc(Cc2cccn2C)n1-c1ccc(C)cc1`, the manual score is -1 (active). Turning to `CC/C(=N\NC(=S)Nc1ccc(OC)cc1)c1ccc(OC(F)F)cc1`, the manual score was 0 (inactive). As for `CC(Nc1ccc(Br)cn1)c1cc(Cl)ccc1O` (stereo not given), the figure is 0 (inactive); as for `O=C(NNc1ncc(C(F)(F)F)cc1Cl)c1c(Cl)cccc1Cl`, 0 (inactive). In the case of `CC(/C=N/NC(=O)c1c(Br)cnn1C)=C\c1ccccc1` it was 0.5 (inactive). In the case of `O=C(CC(=O)c1ccccc1O)c1cccc(F)c1` it was 1 (active). On to `CC(C)N(C(=O)CN(C#N)c1nc(N(C)C)nc(N(C)C)n1)c1ccccc1`, for which the manual score is 0 (inactive). Regarding `C=CCn1c(SCC(=O)Nc2sc(C)c(C)c2C(=O)OCC)nnc1-c1sc(N)nc1C`, the manual score was -1 (active). For `O=C(NNC(=O)c1sccc1-n1cccc1)c1cccc(Cl)c1`, the manual score was 1 (active).

In the case of `CC(C)(C)C(=O)Nc1nc2c(s1)COc1ccccc1-2`, the manual score is -0.5 (inactive). In the case of `Cc1ccc(Cl)cc1NC(=S)NCc1cccn1C` it was 1 (active). With `CCN(CC)C(=O)CN(c1ccc2c(c1)OCO2)S(C)(=O)=O`, the manual score was 0 (inactive). On to `CN(C)c1nc2n(c(=O)n1)C(C#N)CS2` (stereo not given), for which the manual score was 0 (inactive). In the case of `Cc1noc(C)c1S(=O)(=O)N1CCC(Cc2ccccc2)CC1` it was 0 (inactive); in that of `COc1ccc(-c2ccnc3nc(Sc4ncc(C(F)(F)F)cc4Cl)nn23)cc1`, 0.5 (inactive); in that of `Oc1c(Cl)cc(Cl)c2c1NCCC2`, 0 (inactive).

Take `CC1=NCCN1S(=O)(=O)c1cc(Cl)ccc1Cl`: the manual score is 0 (inactive). As for `CC(/C=C\c1cccnc1)=C/C(=O)O`, the figure is 0 (inactive); as for `Cc1cccn2c(=O)c(/C=N/O)c(N3CCCC3)nc12`, 0 (inactive). Turning to `CCN(C#N)c1nc(NC(C)C)nc(NC(C)C)n1`, the manual score is 0 (inactive). As for `O=C(Cc1ccccc1)N/N=C/c1cccn1-c1ccc([N+](=O)[O-])cc1`, the figure is 1 (active); as for `C=C(C)C1CC=C(C)/C(=N/NC(=O)c2ccc(NC(=O)CCC)cc2)C1` (stereo not given), 0 (inactive); as for `CCCCN(Cc1ccccc1)S(=O)(=O)c1ccc2[nH]c(=O)oc2c1`, 0 (inactive).

As for `O=C(Nc1ccc(F)cc1)c1cccc2c1C(=O)N(Cc1ccccn1)C2`, the manual score was 0 (inactive). As for `S=C(NCc1ccco1)Nc1ccc(Cl)c(Cl)c1`, the figure is 1 (active); as for `CCOC(=O)CSC1=C(C#N)C(=O)NC(c2ccc(OC)c(OC)c2)S1` (stereo not given), 0 (inactive). `CCOc1ccccc1NC(=O)CSc1nnc(-c2ccco2)n1Cc1ccco1`: the manual score was 0 (inactive). As for `CN(C)S(=O)(=O)N(CC(=O)Nc1ccc2ccccc2c1)c1ccccc1`, the manual score is 1 (active). With `CCC1(C)Cc2c(sc3c2c(=O)n(C)c2nnc(SCc4ccc5c(c4)OCO5)n32)CO1` (stereo not given), the manual score is 0 (inactive). On to `CC(C)CC(=O)NC(=S)N(Cc1ccccc1)Cc1ccccc1`, for which the manual score is 1 (active).

On to `COc1ccc2nc(N3C(=O)/C(=C/c4ccccc4)NC3=S)sc2c1`, for which the manual score is 1 (active). As for `Cc1ccc(NC(=S)NNc2ncc(C(F)(F)F)cc2Cl)c(C)c1`, the manual score is 0 (inactive). On to `O=C(Nc1cccc(-c2nnc(-c3ccccc3)o2)c1)C1CCCO1` (stereo not given), for which the manual score was 0 (inactive). In the case of `CCN(CC)S(=O)(=O)c1cccc(S(=O)(=O)c2cccc(S(=O)(=O)N(CC)CC)c2)c1` it was -1 (active); in that of `Cc1ccccc1Cn1c(-c2cncs2)nc2ccccc21`, 0 (inactive).
